# Measurements published in PubChem BioAssay (NCATS).
# Results filed as inconclusive are left out. Entries that show only a call come without a potency. More than one record can exist for a structure, and the calls need not agree. The source made the active and inactive calls. Unless noted, the call rests on the fitted dose curve; in most records, active means well fitted curve in the direction sought with a large enough effect; inconclusive means small, poorly fitted or top-dose-only effect, or another doubt; inactive means no such curve, though single readings can be large; an effect the other way counts as inactive or inconclusive.
# Experiments:
# [1] = Cytometric Cell-Based qHTS for Inhibitors of the mTORC1 Signaling Pathway in MEF (Tsc2-/-, p53-/-) Cells (AID 2660); details: mTORC1 pathway cytometry; series mostly up to 38.3 µM;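 further: Tsc2 and p53 null MEFs carrying empty vector with compound for 24 h; percent of cells above a phospho-rpS6 to PI ratio cutoff in each well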
# In short: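 Percent of cells positive for normalized phospho-S6 staining is reported, with the cutoff set from rapamycin (7.5 nM) versus DMSO wells. Tsc2-/-, p53-/- MEFs received compound for 24 hrs.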
# [2] = High Content Imaging Cell-Based qHTS for Inhibitors of the mTORC1 Signaling Pathway in MEF (Tsc2-/-, p53-/-) Cells (AID 2666); details: at 38.3 µM (top of the series);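 further: percent of cells scored positive for phospho-rpS6 Ser235/236 immunostaining by imaging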
# In short: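 Cells were plated, dosed with compound after 24 hrs, and incubated another 24 hrs at 37 degree Celsius. Fixed cells were immunostained for phospho-rpS6 Ser235/236 and counterstained, and the normalized signal was scored as % active cells against rapamycin and DMSO controls.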
# [3] = High Content Imaging Cell-Based qHTS for Inhibitors of the mTORC1 Signaling Pathway in MEF Cells (AID 2667); details: series mostly up to 38.3 µM;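 further: Tsc2-/- p53-/- MEFs stably re-expressing wild-type Tsc2 exposed 24 h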
# In short: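 Immunofluorescence for rpS6 phosphorylation in MEFs of Tsc2-/-, p53-/- background rescued with WT Tsc2. Compound exposure lasted 24 hrs. Inhibition was scored against rapamycin-treated control wells.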
# [4] = Cytometry Cell-Based qHTS for Inhibitors of the mTORC1 Signaling Pathway in MEF cells (AID 2668); details: mTORC1 pathway readout; series mostly up to 38.3 µM;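 further: Tsc2-/- p53-/- mouse embryonic fibroblasts stably re-expressing wild-type Tsc2; percent cells positive for phospho-rpS6 Ser235/236 relative to propidium iodide stain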
# In short: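 MEFs (Tsc2-/-, p53-/- stably expressing WT Tsc2) treated 24 h at 37 degree Celsius, fixed, stained with Alexa-488 anti-phospho-rpS6 Ser235/236 and propidium iodide; Acumen laser scanning. Reported as % positive cells, phospho-S6 normalized to PI.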
# [5] = Validation screen for small molecules that induce DNA re-replication in MCF 10A normal breast cells (AID 463097); details: MCF 10A cells, DNA re-replication phenotype imaging; series mostly up to 46.1 µM; further: nearly all actives have a fitted effect of over 60% in size; further: potency means the concentration at half of the fitted maximal effect
# In short: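 MCF 10A cells exposed to compound 48 hr at 37 C, 5% CO2, then Hoechst-stained 40 min. Laser-scanning imaging of nuclear DNA content (405 nm ex, 500-530 nm em); re-replication scored as rise in nuclei with elevated fluorescence intensity.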
# [6] = target: DNA polymerase III PolC-type (Bacillus subtilis (strain 168)) (UniProt P13267); assay: qHTS Validation Assay for the Inhibitors of DNA Replication in Gram-Positive Bacteria (AID 485295); details: Gram-positive bacterial DNA replication assay; series mostly up to 57.1 µM;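 further: PicoGreen fluorescence of double-stranded DNA made on primed circular M13 template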
# In short: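 Reconstituted B. subtilis Pol III holoenzyme (PolC, beta clamp, SSB, primase) preincubated with compound, then M13Gori single-stranded circular template with dNTPs/NTPs added; room temperature reaction. Stopped with EDTA/PicoGreen; dsDNA fluorescence read, EDTA as full-inhibition control.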
# [7] = target: Tumor susceptibility gene 101 protein (Homo sapiens) (UniProt Q99816); assay: qHTS Validation Assay for Iinhibitors of HIV-1 Budding by Blocking the Interaction of PTAP/TSG101 (AID 485342; calls by dose curve); details: TSG101-PTAP binding, fluorescence polarization, 4-point titration; series mostly up to 115 µM
# In short: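 Tsg101 binding domain (10 uM) with FITC-labeled PTAP peptide (50 nM) in HEPES pH 7.5 buffer, 20 min at r.t. with compounds. Binding measured by fluorescence polarization.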
# [8] = qHTS Validation Assay to Find Inhibitors of Chronic Active B-Cell Receptor Signaling (AID 485345; active means well fitted curve in the direction sought with a large enough effect in the main read-out, with a control signal flat, not every such curve was filed as active); details: ABC-DLBCL cells, chronic BCR signaling reporter, CBG luciferase; series mostly up to 46.1 µM
# In short: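 Read-out: ratio of filter-corrected green (IkappaBalpha fusion) to red (native) luciferase signal in doxycycline-induced TMD8 cells after 4 h at 37C. Titration spanned 46 uM–3 nM; Data were normalised to basal cells and 10 uM MG-132 wells.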
# [9] = target: Beta-2 adrenergic receptor (Homo sapiens) (UniProt P07550); assay: qHTS validation assay of beta-arrestin-biased ligands of beta2-adrenergic receptor (AID 485366); details: cell-based beta-arrestin recruitment to ADRB2, qHTS; series mostly up to 46.1 µM
# In short: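 Luminescence from a tTA-responsive luciferase, induced when recombinant beta-arrestin is recruited to recombinant beta2-AR, served as the agonism signal. Cells were exposed to compound for 18 hr at 37 degrees C; titrations spanned up to 46 microM.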
# [10] = Quantitative high throughput screen for delayed death inhibitors of the malarial parasite plastid, 48 hour incubation (AID 488752); details: Plasmodium falciparum growth; series mostly up to 28.7 µM; further: nearly all actives have a fitted effect of over 65% in size; further: potency means the concentration at half of the fitted maximal effect
# In short: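 One parasite generation (48 h, 37 C, 5% CO2) of luciferase-reporter P. falciparum in erythrocytes is run with test compound; decreased luminescence indicates inhibited growth.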
# [11] = target: Thioredoxin reductase 1, cytoplasmic (Rattus norvegicus) (UniProt O89049); assay: qHTS Assay for Substrates of Mammalian Selenoprotein Thioredoxin Reductase 1 (TrxR1) (AID 488772); details: purified TrxR1, NADPH consumption substrate assay; series mostly up to 57.1 µM;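 further: NADPH fluorescence in the first read after selenite addition and not the 8 min delta; a drop in NADPH fluorescence below the no-compound background marks a TrxR1 substrate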
# In short: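 Quantitative HTS in Tris-HCl buffer at pH 7.5 with EDTA and Tween-20, using rat TrxR1, 400 uM NADPH and 400 uM selenite (final). A fall in initial NADPH fluorescence relative to background marked substrate behaviour.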
# [12] = target: Thioredoxin reductase 1, cytoplasmic (Rattus norvegicus) (UniProt O89049); assay: qHTS Assay for Inhibitors of Mammalian Selenoprotein Thioredoxin Reductase 1 (TrxR1) (AID 488773); details: purified TrxR1 enzyme activity; Potency: inhibition; series mostly up to 57.1 µM; further: nearly all actives have a fitted effect of over 40% in size; further: potency means the concentration at half of the fitted maximal effect
# In short: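 Steps: enzyme (90 nM) plus NADPH (400 uM final), 5 min at ~22 deg C; compound added, 15 min; selenite (400 uM final) added; fluorescence followed for 8 min. Concentration-response curves derived from the normalized delta values.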
# [13] = target: Flap endonuclease 1 (Homo sapiens) (UniProt P39748); assay: qHTS Validation Assay for the Inhibitors of Human Flap endonuclease 1 (FEN1) (AID 488816); details: FEN1 nuclease activity, fluorogenic DNA substrate; series mostly up to 57.1 µM
# In short: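 Readings taken at 0 and 15 min after starting the reaction with 50 nM (final) substrate supplied the signal. Compounds had first sat with 10 nM FEN1 reagent for 15 min at room temperature. Values come from Hill-equation concentration-response fits.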
# [14] = target: M-phase phosphoprotein 8 (Homo sapiens) (UniProt Q99549); assay: qHTS Validation Assay for Inhibitors for MPP8 Chromodomain Interactions with Methylated Histone Tails (AID 488949); details: AlphaScreen MPP8 binding to H3K9me3 peptide; series mostly up to 57.1 µM; further: nearly all actives have a fitted effect of over 55% in size; further: potency means the concentration at half of the fitted maximal effect
# In short: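 MPP8 (50 nM) was pre-bound to 50 nM biotinylated H3(1-18)K9me3 peptide in PBS pH 7.4 with 0.01% Tween-20. Compounds were then added for 30 min at room temperature, and complex disruption was read by AlphaScreen with streptavidin donor and nickel-chelate acceptor beads.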
# [15] = target: Chromobox protein homolog 1 (Homo sapiens) (UniProt P83916); assay: qHTS Validation Assay for Inhibitors of HP1-beta Chromodomain Interactions with Methylated Histone Tails (AID 488953); details: HP1-beta chromodomain / methylated histone peptide binding assay; series mostly up to 114 µM; further: nearly all actives have a fitted effect of over 50% in size; further: potency means the concentration at half of the fitted maximal effect
# In short: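 Measured as loss of AlphaScreen luminescence from streptavidin donor and nickel acceptor beads (10 ug/mL final) bridging HP1-beta and biotin-H3(1-18)K9me3, each 50 nM. Compounds met the preassembled complex for 30 min at RT.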
# [16] = target: Methanococcus maripaludis chaperonin (MmCpn) (UniProt Q6LX38); assay: High-Throughput Screening for Modulators of Cytosolic Chaperonin Activity: MmCpn Primary Screen (AID 488978); details: Purified MmCpn ATPase activity, ADP HTRF detection, 10 min; series mostly up to 76.9 µM;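 further: 50 nM MmCpn enzyme hydrolysing 30 µM ATP at 37 °C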
# In short: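 MmCpn at 50 nM final was preincubated 5 min at RT with compound. ATP was then added at 30 uM final for 10 min at 37 C. ADP formed was detected by Transcreener HTRF (665/590 nm).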
# [17] = target: Transient receptor potential cation channel subfamily V member 1 (Homo sapiens) (UniProt Q8NER1); assay: HTS Assay for Compounds that Act as Enhancers of the Vanilloid Receptor 1 (AID 488979); details: TRPV1-expressing cells, enhancer of channel activity, stimulated with capsaicin at EC20; series mostly up to 41.7 µM
# In short: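 Calcium influx kinetics via Fluo-8 (480/520 nm) in TRPV1-expressing cells, 2000/well cultured overnight at 35.5C. Compound-alone read 3 min (agonist phase), followed by EC20 capsaicin challenge for 2 min (enhancer phase).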
# [18] = target: D(1A) dopamine receptor (Homo sapiens) (UniProt P21728); assay: HTS Assay for Allosteric Agonists of the Human D1 Dopamine Receptor: Primary Screen for Agonists (AID 488981); details: Inducible HEK293 T-REx D1 cells, calcium-flux fluorescence, 180 s kinetic; series mostly up to 41.8 µM
# In short: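 Calcium flux in an inducible, force-coupled HEK293 Trex D1 line (overnight at 30 C): agonist mode is the 180 s kinetic read after compound; potentiator mode is the following 180 s read after dopamine at EC20.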
# [19] = Quantitative high throughput screen for delayed death inhibitors of the malarial parasite plastid, 96 hour incubation (AID 488745); details: Plasmodium falciparum growth; series mostly up to 28.7 µM; further: nearly all actives have a fitted effect of over 70% in size; further: potency means the concentration at half of the fitted maximal effect
# In short: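 Growth of reporter-bearing P. falciparum in red cells is measured after 96 h with compound, covering two erythrocytic cycles. Luminescence from the integrated luciferase serves as the growth signal.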
# [20] = target: ATP-dependent 6-phosphofructokinase (Trypanosoma brucei brucei) (UniProt O15648); assay: qHTS Validation Assay to Find Inhibitors of T. brucei phosphofructokinase (AID 485368); further: potency means the concentration at half of the fitted maximal effect; details: T. brucei PFK enzyme assay, qHTS 7-point titration; series mostly up to 57.5 µM
# In short: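 Activity was normalized between 1x (1.25 nM) PFK wells as no inhibition and enzyme-free wells as full inhibition, from luminescence after ADP-Glo detection of ADP made from 0.5 mM F6P and 0.1 mM ATP over 45 min.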
# Sequence of D(1A) dopamine receptor (Homo sapiens) (P21728 whole entry, looked up): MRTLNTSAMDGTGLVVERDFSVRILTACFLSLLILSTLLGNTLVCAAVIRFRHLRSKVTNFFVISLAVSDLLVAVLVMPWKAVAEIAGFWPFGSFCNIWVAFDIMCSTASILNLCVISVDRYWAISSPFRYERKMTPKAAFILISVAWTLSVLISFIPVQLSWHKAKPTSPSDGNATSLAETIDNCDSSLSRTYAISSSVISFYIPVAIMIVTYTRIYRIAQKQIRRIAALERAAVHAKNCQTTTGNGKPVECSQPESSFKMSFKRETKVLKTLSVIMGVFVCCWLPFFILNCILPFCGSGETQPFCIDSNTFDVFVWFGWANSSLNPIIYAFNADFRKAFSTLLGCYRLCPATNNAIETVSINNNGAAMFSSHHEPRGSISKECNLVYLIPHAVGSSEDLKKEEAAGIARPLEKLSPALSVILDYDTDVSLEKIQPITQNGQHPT
# Sequence of Methanococcus maripaludis chaperonin (MmCpn) (Q6LX38 1-543): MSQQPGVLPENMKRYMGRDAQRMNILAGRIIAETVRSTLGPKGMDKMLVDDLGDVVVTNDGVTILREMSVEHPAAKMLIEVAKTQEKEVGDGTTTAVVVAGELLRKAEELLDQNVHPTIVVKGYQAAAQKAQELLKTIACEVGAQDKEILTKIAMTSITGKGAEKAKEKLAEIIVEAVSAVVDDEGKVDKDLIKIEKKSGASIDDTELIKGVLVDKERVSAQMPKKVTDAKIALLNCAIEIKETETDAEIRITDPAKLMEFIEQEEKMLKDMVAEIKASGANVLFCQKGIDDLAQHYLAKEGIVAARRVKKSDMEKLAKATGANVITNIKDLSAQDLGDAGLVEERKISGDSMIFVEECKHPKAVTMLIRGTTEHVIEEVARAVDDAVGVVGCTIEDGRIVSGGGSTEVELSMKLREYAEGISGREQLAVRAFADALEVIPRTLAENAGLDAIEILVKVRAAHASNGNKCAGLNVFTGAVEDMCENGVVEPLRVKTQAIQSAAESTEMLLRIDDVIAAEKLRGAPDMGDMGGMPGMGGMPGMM
# Sequence of Transient receptor potential cation channel subfamily V member 1 (Homo sapiens) (Q8NER1 whole entry, looked up): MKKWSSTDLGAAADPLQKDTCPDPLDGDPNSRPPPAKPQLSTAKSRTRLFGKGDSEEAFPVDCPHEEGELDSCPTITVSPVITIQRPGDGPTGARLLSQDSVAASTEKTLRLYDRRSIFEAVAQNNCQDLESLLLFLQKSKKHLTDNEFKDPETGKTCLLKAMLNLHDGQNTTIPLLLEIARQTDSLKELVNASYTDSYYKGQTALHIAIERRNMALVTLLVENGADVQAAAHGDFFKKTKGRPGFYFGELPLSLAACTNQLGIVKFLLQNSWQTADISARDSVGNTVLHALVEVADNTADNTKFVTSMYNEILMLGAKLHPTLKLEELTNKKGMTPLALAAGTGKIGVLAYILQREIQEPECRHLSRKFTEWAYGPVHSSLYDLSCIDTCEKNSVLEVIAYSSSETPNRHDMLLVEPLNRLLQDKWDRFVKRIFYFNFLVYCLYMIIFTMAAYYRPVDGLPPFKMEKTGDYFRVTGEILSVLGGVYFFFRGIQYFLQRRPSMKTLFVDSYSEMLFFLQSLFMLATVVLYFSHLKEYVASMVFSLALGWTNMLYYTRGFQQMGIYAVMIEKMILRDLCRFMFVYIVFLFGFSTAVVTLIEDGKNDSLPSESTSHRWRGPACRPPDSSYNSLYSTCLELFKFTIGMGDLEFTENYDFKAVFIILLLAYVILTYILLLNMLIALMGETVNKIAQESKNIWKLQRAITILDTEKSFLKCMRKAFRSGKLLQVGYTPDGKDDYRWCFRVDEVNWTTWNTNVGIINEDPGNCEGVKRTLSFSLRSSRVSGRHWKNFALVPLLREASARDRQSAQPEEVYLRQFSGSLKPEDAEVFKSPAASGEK
# Sequence of DNA polymerase III PolC-type (Bacillus subtilis (strain 168)) (P13267 whole entry, looked up): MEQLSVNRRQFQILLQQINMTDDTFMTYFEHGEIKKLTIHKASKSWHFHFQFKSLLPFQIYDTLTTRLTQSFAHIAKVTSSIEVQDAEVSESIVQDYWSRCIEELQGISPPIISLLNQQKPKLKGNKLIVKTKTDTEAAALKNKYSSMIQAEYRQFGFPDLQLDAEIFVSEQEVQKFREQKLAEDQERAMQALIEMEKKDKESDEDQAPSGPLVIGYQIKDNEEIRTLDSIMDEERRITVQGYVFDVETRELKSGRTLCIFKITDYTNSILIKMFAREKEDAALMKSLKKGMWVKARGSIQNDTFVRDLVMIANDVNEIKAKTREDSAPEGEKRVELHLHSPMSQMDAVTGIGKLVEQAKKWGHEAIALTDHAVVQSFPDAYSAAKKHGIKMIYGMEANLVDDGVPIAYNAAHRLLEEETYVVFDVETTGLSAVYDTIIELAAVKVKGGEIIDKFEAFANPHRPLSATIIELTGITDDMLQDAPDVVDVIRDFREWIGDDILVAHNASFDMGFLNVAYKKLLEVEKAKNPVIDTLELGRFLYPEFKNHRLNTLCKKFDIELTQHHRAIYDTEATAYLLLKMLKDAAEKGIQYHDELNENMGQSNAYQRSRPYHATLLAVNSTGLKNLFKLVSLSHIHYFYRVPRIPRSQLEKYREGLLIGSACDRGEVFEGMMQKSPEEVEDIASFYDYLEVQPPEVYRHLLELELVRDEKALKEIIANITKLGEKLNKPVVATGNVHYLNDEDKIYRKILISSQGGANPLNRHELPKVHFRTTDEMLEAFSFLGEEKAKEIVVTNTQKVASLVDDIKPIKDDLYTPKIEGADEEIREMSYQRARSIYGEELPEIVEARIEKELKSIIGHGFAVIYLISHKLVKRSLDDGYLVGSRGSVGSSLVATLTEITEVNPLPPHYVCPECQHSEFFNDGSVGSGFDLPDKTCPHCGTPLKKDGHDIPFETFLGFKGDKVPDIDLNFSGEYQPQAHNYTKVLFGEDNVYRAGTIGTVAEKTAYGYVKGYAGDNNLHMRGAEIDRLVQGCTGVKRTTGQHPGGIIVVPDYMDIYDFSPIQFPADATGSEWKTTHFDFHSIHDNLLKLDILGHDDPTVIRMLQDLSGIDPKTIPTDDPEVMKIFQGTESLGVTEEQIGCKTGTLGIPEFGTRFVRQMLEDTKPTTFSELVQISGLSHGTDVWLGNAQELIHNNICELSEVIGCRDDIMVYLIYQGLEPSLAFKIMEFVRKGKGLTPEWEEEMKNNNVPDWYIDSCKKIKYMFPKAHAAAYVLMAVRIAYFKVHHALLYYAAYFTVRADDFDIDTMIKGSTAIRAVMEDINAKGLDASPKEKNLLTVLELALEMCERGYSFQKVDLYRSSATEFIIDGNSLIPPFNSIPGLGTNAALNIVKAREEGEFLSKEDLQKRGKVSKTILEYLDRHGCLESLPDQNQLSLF
# Sequence of Tumor susceptibility gene 101 protein (Homo sapiens) (Q99816 whole entry, looked up, the tested form may be a part): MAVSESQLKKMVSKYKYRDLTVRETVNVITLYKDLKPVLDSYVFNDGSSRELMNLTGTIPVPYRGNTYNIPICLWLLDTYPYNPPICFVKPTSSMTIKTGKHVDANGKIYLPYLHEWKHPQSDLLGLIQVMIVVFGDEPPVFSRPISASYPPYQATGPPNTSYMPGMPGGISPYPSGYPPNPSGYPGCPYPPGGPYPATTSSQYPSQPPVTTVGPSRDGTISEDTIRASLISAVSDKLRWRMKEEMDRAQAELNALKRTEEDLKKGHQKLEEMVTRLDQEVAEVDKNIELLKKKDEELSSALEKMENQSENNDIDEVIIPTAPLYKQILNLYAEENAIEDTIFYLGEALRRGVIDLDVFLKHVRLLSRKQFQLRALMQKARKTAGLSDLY
# Sequence of Beta-2 adrenergic receptor (Homo sapiens) (P07550 whole entry, looked up): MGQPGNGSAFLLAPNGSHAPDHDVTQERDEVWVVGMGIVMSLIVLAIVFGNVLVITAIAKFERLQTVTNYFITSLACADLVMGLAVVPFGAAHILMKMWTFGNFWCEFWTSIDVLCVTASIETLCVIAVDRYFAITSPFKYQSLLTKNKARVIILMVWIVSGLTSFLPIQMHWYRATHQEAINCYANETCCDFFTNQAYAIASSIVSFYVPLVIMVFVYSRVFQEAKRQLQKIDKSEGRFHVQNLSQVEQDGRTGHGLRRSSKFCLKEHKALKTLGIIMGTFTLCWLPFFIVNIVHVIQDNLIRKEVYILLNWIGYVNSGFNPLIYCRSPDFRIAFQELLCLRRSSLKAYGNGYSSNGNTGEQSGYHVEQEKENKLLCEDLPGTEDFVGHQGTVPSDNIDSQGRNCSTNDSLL
# Sequence of Chromobox protein homolog 1 (Homo sapiens) (P83916 whole entry, looked up): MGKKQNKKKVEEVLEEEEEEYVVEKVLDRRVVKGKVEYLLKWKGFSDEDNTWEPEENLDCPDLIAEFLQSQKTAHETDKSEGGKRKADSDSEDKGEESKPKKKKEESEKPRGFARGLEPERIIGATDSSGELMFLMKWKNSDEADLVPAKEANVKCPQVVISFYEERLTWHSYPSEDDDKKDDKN
# Sequence of ATP-dependent 6-phosphofructokinase (Trypanosoma brucei brucei) (O15648 whole entry, looked up): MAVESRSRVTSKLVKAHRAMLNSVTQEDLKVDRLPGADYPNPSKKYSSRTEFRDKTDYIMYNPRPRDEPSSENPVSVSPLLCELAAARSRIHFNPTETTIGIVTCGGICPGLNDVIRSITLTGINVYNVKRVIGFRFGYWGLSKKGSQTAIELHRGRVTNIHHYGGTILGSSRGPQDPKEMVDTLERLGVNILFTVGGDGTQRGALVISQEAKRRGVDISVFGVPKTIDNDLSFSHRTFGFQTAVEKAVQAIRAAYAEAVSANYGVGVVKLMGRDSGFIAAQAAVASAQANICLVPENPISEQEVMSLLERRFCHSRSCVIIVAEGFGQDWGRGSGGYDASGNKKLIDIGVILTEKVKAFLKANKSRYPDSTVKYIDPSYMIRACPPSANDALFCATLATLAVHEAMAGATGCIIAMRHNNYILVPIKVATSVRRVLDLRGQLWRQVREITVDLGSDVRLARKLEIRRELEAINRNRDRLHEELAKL
SMILES,outcome [1],outcome [2],outcome [3],outcome [4],Potency [5],outcome [6],outcome [7],outcome [8],outcome [9],Potency [10],outcome [11],Potency [12],outcome [13],Potency [14],Potency [15],outcome [16],outcome [17],outcome [18],Potency [19],Potency [20]
O=C1NC(c2cccc([N+](=O)[O-])c2)=CCN1c1ccccc1O,inactive,inactive,inactive,inactive,inactive,inactive,inactive,inactive,inactive,inactive,inactive,inactive,inactive,inactive,inactive,inactive,inactive,inactive,,
C[N+](C)(C)CCO,inactive,inactive,inactive,inactive,inactive,inactive,inactive,inactive,inactive,inactive,inactive,inactive,inactive,inactive,inactive,inactive,inactive,inactive,inactive,
CCN(CC)CCNC(=O)c1ccc(NS(C)(=O)=O)cc1,inactive,inactive,inactive,inactive,,inactive,inactive,inactive,inactive,,inactive,inactive,inactive,inactive,inactive,inactive,,inactive,,inactive
C[C@]12CCC(=O)C=C1CC[C@@H]1[C@@H]2[C@@H](O)C[C@@]2(C)[C@H]1CC[C@]2(O)C(=O)COC(=O)CCC(=O)O,,,,,inactive,,,,,inactive,,,,inactive,,,inactive,,inactive,
COc1ccccc1N1CCN(CCN2C(=O)CC3(CCCC3)CC2=O)CC1,inactive,inactive,inactive,inactive,inactive,inactive,inactive,inactive,inactive,inactive,inactive,inactive,inactive,inactive,inactive,inactive,inactive,inactive,,inactive
Brc1ccc([C@H]2CN3CCSC3=N2)cc1,inactive,inactive,inactive,inactive,7.08 µM (active),inactive,inactive,inactive,inactive,inactive,inactive,inactive,inactive,inactive,,inactive,inactive,inactive,inactive,inactive
CN(C)c1cc2c(Nc3ccc4c(cnn4Cc4ccccc4)c3)ncnc2cn1,inactive,inactive,inactive,,3.16 µM (active),inactive,inactive,,inactive,4.65 µM (active),inactive,inactive,,inactive,,inactive,inactive,inactive,7.38 µM (active),
O=[N+]([O-])c1ccc(-c2nc(-c3ccc(F)cc3)c(-c3ccncc3)[nH]2)cc1,inactive,inactive,,,12.6 µM (active),inactive,inactive,,inactive,10.4 µM (active),inactive,inactive,inactive,22.4 µM (active) and inactive,31.6 µM (active),inactive,inactive,inactive,,inactive
COC(=O)C1=CO[C@@H](O)[C@@H]2C(CO)=CC[C@H]12,inactive,inactive,inactive,inactive,,inactive,inactive,inactive,inactive,,,inactive,inactive,inactive,inactive,inactive,,inactive,,inactive
O=C1NC(=O)/C(=C/c2ccc3c(c2)OC(F)(F)O3)S1,inactive,inactive,inactive,inactive,,inactive,inactive,,inactive,,inactive,inactive,inactive,inactive,,inactive,,inactive,,inactive
N[C@@H](Cn1ccc(=O)c(O)c1)C(=O)O,inactive,inactive,inactive,inactive,,inactive,inactive,inactive,inactive,,inactive,inactive,inactive,inactive,inactive,inactive,,inactive,,
NC(N)=NCCCCN=C(N)N,inactive,inactive,inactive,inactive,inactive,inactive,inactive,inactive,inactive,inactive,inactive,inactive,inactive,inactive,inactive,inactive,inactive,inactive,inactive,inactive
COc1cccc2c1[C@@H]1CN(CCCCn3c(=O)[nH]c4c(sc5ncc(-c6ccccc6)nc54)c3=O)C[C@@H]1CO2,,,,,,,inactive,,inactive,,inactive,inactive,inactive,20 µM (active),22.4 µM (active),inactive,inactive,inactive,,
Cn1cnc2c(NCc3ccccc3)nc(NCCO)nc21,inactive,inactive,inactive,inactive,inactive,inactive,inactive,inactive,inactive,,inactive,inactive,inactive,inactive,inactive,inactive,inactive,inactive,,inactive
CC(C)N(CCC(=O)c1ccc2ccccc2c1)Cc1ccccc1,,inactive,,,3.55 µM (active),inactive,inactive,,inactive,inactive,inactive,7.52 µM (active),inactive,28.2 µM (active) and inactive,44.7 µM (active),inactive,,inactive,inactive,13.5 µM (active)
Cc1nn(-c2ccccc2)c(C)c1/C=N/N1CCN(Cc2ccccc2)CC1,inactive,inactive,inactive,inactive,,inactive,inactive,,inactive,,inactive,inactive,inactive,,39.8 µM (active),inactive,,inactive,,inactive
Nc1ncnc2n[nH]c(Nc3ccc(F)cc3)c12,inactive,inactive,inactive,,,inactive,inactive,inactive,inactive,,inactive,inactive,inactive,inactive,inactive,inactive,,inactive,,inactive
Clc1ccc2c(c1)N=C(N1CCNCC1)c1ccccc1N2,inactive,inactive,,,,inactive,inactive,,inactive,,inactive,,inactive,inactive,inactive,inactive,,,,inactive
